SARS PLP yeast – blocks SARS-CoV papain-like protease in a yeast assay; Potency, µM (doses to about 32.9 µM), for the others: top-dose activity, positive = growth rescue, usual class: activators; 0.19% of 330,000 active; S. cerevisiae expressing SARS-CoV PLpro, growth rescue; AID 485353; calls by dose curve; also: 0% is about no effect; nearly all actives have a fitted effect of over 55% in size
RE007 growth inh – less growth of the S. pombe RE007 Vpr strain; S. pombe RE007 Vpr strain, BacTiter-Glo ATP luminescence, 24 h; Potency, µM (series often up to 92.2 µM), for the others: at the top dose activity change, negative = less growth, usual class: inhibitors; 0.21% of 360,000 active; active = well fitted falling curve with a large enough effect; inconclusive = small, poorly fitted or top-dose-only effect; inactive = no such curve, though single readings can be large or run the other way; also: % is scaled to controls: 0 for no effect and ±100 for the full control effect; nearly all actives have a fitted effect of over 50% in size
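Fission yeast RE007 carrying one integrated HIV-1 vpr copy, seeded at OD 0.01 in PMG+AL medium with 23 nL pinned compound. Grown 24 h at 30 degrees; viability read by BacTiter-Glo luminescence after 5 min.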
Sm TGR block – inhibitors of Schistosoma mansoni thioredoxin glutathione reductase; Potency, µM (doses to about 114 µM), for the others: top-dose activity change, negative = inhibition, most hits filed as inhibitors; Q962Y6; 3% of 360,000 active; AID 485364; purified TGR, DTNB reduction, TNB absorbance 405 nm; also: % is scaled to controls: 0 for no effect and ±100 for the full control effect; nearly all actives have a fitted effect of over 60% in size
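TGR 20 nM + NADPH 100 uM (dispensed conc.), cpd preinc 15 min RT; start with NADPH (500 uM addition) then DTNB (15 mM addition). Kinetic TNB absorbance, 405 nm filter. Four-parameter Hill fit across titration.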
AmpC inh detg – blocks E. coli AmpC beta-lactamase in detergent assay. AmpC hydrolysis of nitrocefin, absorbance 480 nm, 0.01% Triton. Potency, µM (doses to about 114 µM), without a hit: top-dose activity change, negative = inhibition, hits mostly inhibitors. 0.041% of 370,000 active;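 also: 0% = no-compound wells and -100% = no-enzyme wells; nearly all actives have a fitted effect of over 25% in size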
Target sequence (P00811 whole entry, looked up): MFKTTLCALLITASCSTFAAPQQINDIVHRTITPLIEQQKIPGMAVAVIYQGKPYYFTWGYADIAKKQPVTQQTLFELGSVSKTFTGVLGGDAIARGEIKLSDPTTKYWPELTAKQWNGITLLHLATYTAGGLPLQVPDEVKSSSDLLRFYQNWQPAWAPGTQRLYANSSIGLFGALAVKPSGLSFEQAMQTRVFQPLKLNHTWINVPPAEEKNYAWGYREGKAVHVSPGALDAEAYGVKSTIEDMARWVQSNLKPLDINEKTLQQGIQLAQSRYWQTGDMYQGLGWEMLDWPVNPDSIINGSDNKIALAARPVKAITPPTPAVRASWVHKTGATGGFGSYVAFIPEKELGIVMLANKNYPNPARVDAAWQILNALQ
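20 mM phosphate pH 7.0 + 0.01% (detergent screen) or 0.0001% Triton X-100; 5.3 nM AmpC reagent; cpd preinc 15 min RT; nitrocefin (800 uM stock) to start; A480 q20 s × 4 min; Activity was normalised to no-enzyme and no-compound control wells.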
AmpC no deterg – inhibitors of E. coli AmpC beta-lactamase without detergent. AmpC nitrocefin hydrolysis, absorbance 480 nm, 0.0001% Triton. 0.52% of 330,000 active. Potency, µM (titrated, usually from 57.1 µM), without a hit: at the highest dose activity change, negative = inhibition, hits mostly inhibitors. AID 485341;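 also: plate controls were no compound for no effect and no enzyme for full effect; nearly all actives have a fitted effect of over 20% in size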
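20 mM phosphate pH 7.0 + 0.01% (detergent screen) or 0.0001% Triton X-100; 5.3 nM AmpC reagent; cpd preinc 15 min RT; nitrocefin (800 uM stock) to start; A480 q20 s × 4 min; Activity was normalised to no-enzyme and no-compound control wells.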
Tb PYK inh – inhibitors of Trypanosoma brucei pyruvate kinase; Q57TT1; TbPYK enzyme, Kinase-Glo Plus ATP luminescence, 45 min; Potency, µM (titrated, usually from 76.8 µM), for inactives: at the top dose activity, negative = inhibition, actives largely listed as inhibitors; 0.12% of 410,000 active; AID 624173; also: % is scaled to controls: 0 for no effect and ±100 for the full control effect; nearly all actives have a fitted effect of over 50% in size
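Luminescent Kinase-Glo Plus end-point after 45 min room-temperature reaction of T. brucei pyruvate kinase started with 130 uM ADP (final). Buffer TEA 50 mM pH 7.2 with KCl, MgCl2, BSA, Tween-20; titration-based qHTS with fitted concentration-effect curves.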
Starred values were filed as active, the others as inactive. Only some compounds are listed: those with a hit (about 3.3% of all), similar ones and a draw of the others. Unless noted, calls follow the shape of the dose curve; as a rule, active = well fitted curve in the direction sought with a large enough effect; inconclusive = small, poorly fitted or top-dose-only effect, or another doubt; inactive = no such curve, though single readings can be large; an effect the other way counts as inactive or inconclusive. Potency is read from the fitted curve at half-maximal effect.

What do the screens show for `C[C@H](CO)N1C[C@H](C)[C@@H](CN(C)C(=O)NC2CCCCC2)Oc2c(NC(=O)Nc3ccccc3)cccc2C1=O`?
SARS PLP yeast: 4.6%; RE007 growth inh: -12.7%; AmpC no deterg: 293.3%; Tb PYK inh: 5.1%

Results for CCOc1ccc(C(C)=O)cc1COC(=O)c1ccc2c(c1)NC(=O)CS2 ?
SARS PLP yeast: -8.2%; RE007 growth inh: 10.0%; Sm TGR block: 11.2µM*; AmpC inh detg: 9.6%; AmpC no deterg: -7.0%; Tb PYK inh: 4.1%

How did Cc1ccc(CNC(=O)CCCc2nnc3n(CC(C)C)c(=O)c4sccc4n23)cc1 do in these assays?
Sm TGR block: 1.1%; AmpC inh detg: -8.7%; Tb PYK inh: -2.2%

Results for CCOC(=O)c1sc2nc3n(c(=O)c2c1C)CCC(C)CC3 (stereo not given) ?
SARS PLP yeast: 13.9%; RE007 growth inh: -15.9%; Sm TGR block: -2.1%; AmpC inh detg: inconclusive; AmpC no deterg: -23.1%; Tb PYK inh: -27.0%

Results for C/C(=C\C(=O)Nc1ccccc1C(=O)O)c1ccc2ccccc2c1 ?
Tb PYK inh: -3.4%

Results for Cc1ccc(-c2ccc(S(=O)(=O)N3CCCC3)cc2)cc1 ?
SARS PLP yeast: -0.6%; RE007 growth inh: 14.3%; Sm TGR block: 6.9%; AmpC inh detg: -9.5%; AmpC no deterg: -10.7%; Tb PYK inh: 5.0%

Results for COc1ccc(-n2c(=O)c3ccc(C(=O)NCc4ccc(C)cc4)cc3n(CC(=O)Nc3ccc(C)cc3)c2=O)cc1 ?
Sm TGR block: 1.3%; AmpC inh detg: -0.1%; Tb PYK inh: -9.0%

What do the screens show for `CC1(C)SC2C(NC(=O)C(C(=O)O)c3ccccc3)C(=O)N2C1C(=O)O` (stereo not given)?
Tb PYK inh: 3.5%

How did CC(=O)SC[C@@H](C)C(=O)N1CCC[C@H]1C(=O)N[C@@H](Cc1ccccc1)C(=O)O do in these assays?
Tb PYK inh: -3.6%

What do the screens show for `CCOC(=O)c1c(C)oc2c1c(CN1CCN(C(=O)OCC)CC1)c(O)c1ccccc12`?
SARS PLP yeast: -1.8%; RE007 growth inh: -16.0%; Sm TGR block: 0.562µM*; AmpC inh detg: -5.9%; AmpC no deterg: 0.0%; Tb PYK inh: -11.1%

What do the screens show for `CCN(CC(=O)Nc1c(F)cccc1F)C(=O)c1ccc2c(c1)NC(=O)C(C)S2` (stereo not given)?
SARS PLP yeast: 7.5%; RE007 growth inh: -0.6%; Sm TGR block: 4.4%; AmpC inh detg: -11.5%; AmpC no deterg: -31.3%; Tb PYK inh: 0.2%

What do the screens show for `Cc1ccc(NCc2cccn2-c2nnc(N3CCC(C(=O)NCCc4ccccc4)CC3)s2)cc1`?
Sm TGR block: -4.1%; AmpC inh detg: 10.2%; Tb PYK inh: 2.9%

What do the screens show for `Cc1ccc(C(C)C)c(OCCCn2c(=O)oc3ccccc32)c1`?
Sm TGR block: -11.3%; AmpC inh detg: -4.7%; Tb PYK inh: -8.6%

How did COc1cc(C2C(C(=O)Nc3ccccc3C)=C(C)Nc3nc(SCc4cc(C)ccc4C)nn32)ccc1O (stereo not given) do in these assays?
Sm TGR block: -15.4%; AmpC inh detg: 1.3%; Tb PYK inh: -4.9%

How did Cc1ccc(NC(=O)Cn2cc(C(=O)c3cccs3)c3ccccc32)cc1C do in these assays?
Sm TGR block: 4.5%; AmpC inh detg: 3.8%; Tb PYK inh: 5.4%

What do the screens show for `Cn1cc(C(=O)O)c(=O)c2cc(S(=O)(=O)N3CCCCC3)ccc21`?
Sm TGR block: 3.5%; AmpC inh detg: 0.5%; Tb PYK inh: -2.5%

Results for CC(=O)NCc1ccc(C(=O)CCl)cc1 ?
SARS PLP yeast: 4.3%; RE007 growth inh: -1.8%; Sm TGR block: 11.2µM*; AmpC inh detg: inconclusive; AmpC no deterg: -7.2%; Tb PYK inh: -3.5%

What do the screens show for `CCOC(=O)C1CCN(C(=O)CCc2ccccc2)CC1`?
SARS PLP yeast: 2.7%; RE007 growth inh: -5.4%; Sm TGR block: 89.1µM*; AmpC inh detg: -7.1%; AmpC no deterg: 2.7%; Tb PYK inh: -9.6%

Results for O=C(O)CCn1cc(C=C2C(=O)NC(=S)NC2=O)c(-c2ccccc2)n1 ?
SARS PLP yeast: 0.7%; RE007 growth inh: 6.3%; Sm TGR block: 79.4µM*; AmpC inh detg: -6.6%; AmpC no deterg: 2.3%; Tb PYK inh: inconclusive

How did CCN(CC)C1CC(=O)N(c2cccc(Cl)c2)C1=O (stereo not given) do in these assays?
SARS PLP yeast: -22.6%; RE007 growth inh: 5.62µM*; Sm TGR block: 3.98µM*; AmpC inh detg: -7.8%; AmpC no deterg: -19.4%; Tb PYK inh: -2.4%

Results for C/C(=N\NS(=O)(=O)c1ccc(Cl)c([N+](=O)[O-])c1)c1cc2ccccc2o1 ?
SARS PLP yeast: -3.8%; RE007 growth inh: -23.5%; Sm TGR block: 50.1µM*; AmpC inh detg: inconclusive; AmpC no deterg: -20.2%; Tb PYK inh: 8.3%

Results for CCOc1ccc(NC(=O)C/C(C)=N/NC(=O)c2cnccn2)cc1 ?
SARS PLP yeast: -7.6%; RE007 growth inh: -0.3%; Sm TGR block: -10.2%; AmpC inh detg: -10.9%; AmpC no deterg: 15.4%; Tb PYK inh: 3.5%

What do the screens show for `CC(C)(C)c1ccc(C(=O)N/C(=C\c2ccco2)C(=O)Nc2ccccc2C(=O)O)cc1`?
SARS PLP yeast: 3.6%; RE007 growth inh: -0.4%; Sm TGR block: 39.8µM*; AmpC inh detg: 4.5%; AmpC no deterg: -37.6%; Tb PYK inh: inconclusive

Results for CCCCCC(=O)NNC1CC(=O)N(c2cccc(OCC)c2)C1=O (stereo not given) ?
SARS PLP yeast: 0.6%; RE007 growth inh: -3.4%; Sm TGR block: 31.6µM*; AmpC inh detg: -1.3%; AmpC no deterg: 20.8%; Tb PYK inh: -3.1%

How did COc1ccc(C(C)=O)cc1COC(=O)c1ccc(S(=O)(=O)N(C)C)cc1 do in these assays?
SARS PLP yeast: -4.1%; RE007 growth inh: -9.1%; Sm TGR block: 2.51µM*; AmpC inh detg: -5.7%; AmpC no deterg: 62.1%; Tb PYK inh: -0.9%

What do the screens show for `Cc1cc(O)c2c(O)c3c(O)cccc3cc2c1`?
Tb PYK inh: 0.0%

How did CCC1C/C(=C/c2ccco2)C(=O)/C(=C/c2ccco2)C1 (stereo not given) do in these assays?
SARS PLP yeast: -24.5%; Sm TGR block: 20µM*; AmpC inh detg: inconclusive; AmpC no deterg: -37.3%

How did Cc1ccc(NNC2CC(=O)N(c3cccc(Cl)c3)C2=O)cc1 (stereo not given) do in these assays?
SARS PLP yeast: -3.6%; RE007 growth inh: 3.7%; Sm TGR block: 44.7µM*; AmpC inh detg: -3.1%; AmpC no deterg: -53.0%; Tb PYK inh: 0.2%

What do the screens show for `N=c1c[n+](N2CCOCC2)[n-]o1`?
SARS PLP yeast: 3.9%; RE007 growth inh: -5.5%; Sm TGR block: 22.4µM*; AmpC inh detg: -5.6%; AmpC no deterg: -20.6%; Tb PYK inh: -14.0%

High-throughput results as filed in PubChem.
